Source: PubChem BioAssay (National Center for Advancing Translational Sciences (NCATS))
In the library only some 1.4% were active in any assay of this set; here they are far more common.
uPA surface inh: cell surface uPA generation inhibition. cell surface uPA generation assay, qHTS. Potency, µM (titrated, usually from 38.3 µM), without a hit: at the highest dose activity change, negative = inhibition, actives largely listed as inhibitors. 330,000 compounds, 0.31% hits; active = well fitted inhibition curve with a large enough effect; inconclusive = small, poorly fitted or top-dose-only effect; inactive = no such curve, though single readings can be large or run the other way; tested in mouse RAW 264.7 cells; also: potency is read from the fitted curve at half-maximal effect; % is scaled to controls: 0 for no effect and ±100 for the full control effect; nearly all actives have a fitted effect of over 55% in size
TCR activator: T cell receptor activation. primary human leukocytes, anti-CD3, IL-2 HTRF, 48 h. Potency, µM (top dose mostly 9.22 µM), without a hit: at the top dose activation of IL-2 secretion, usual class: activators. 330,000 tested, under 10 active. AID 504894; also: % of control where 0% means no effect
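Human primary leukocytes + a-CD3 beads + cpd, 48 hr; IL-2 in supernatant by HTRF (ex 320nm / em 665nm). No co-stimulatory signal supplied.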
IL2 activator: IL-2 activation; 360,000 compounds, 0.065% hits; IL-2 activation reporter assay, cell-based qHTS; stimulated with anti-CD3/CD4/CD28 beads; in transgenic mouse T cells; activation, % (series mostly up to about 46 µM); in the data active = activation above about 50%; inconclusive = mostly about 30% to 49%; also: 0% is about no effect
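Screening format: compound pinned onto unstimulated transgenic mouse T cells, 60 min incubation, then anti-CD3/anti-CD4/anti-CD28 bead stimulation for 18 hours at 37 degrees C, followed by EGFP and DsRed detection.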
BRCA1 expr up: activators of BRCA1 expression; 380,000 compounds, 1.1% hits; AID 624202; MCF7-BRCA1-FFLuc reporter, luminescence, 48 h; response scale: scaled: vehicle 0%, 10 µM genistein 100%; Potency, µM (top dose mostly 46.1 µM), for inactives: at the highest dose activation, hits mostly activators; also: potency is read from the fitted curve at half-maximal effect; nearly all actives have a fitted effect of over 80% in size
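Reporter cells (MCF7, BRCA1 promoter-firefly luciferase) received library compounds across a concentration series for 48 h. End-point luminescence was measured and concentration-effect curves derived after normalization.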
p53 reactivator: re-activators of mutant p53 | AID 504706 | 320,000 compounds, 0.063% hits | H1299 p53-A138V BP100-luciferase reporter, luminescence, 24 h | Potency, µM (doses to about 92.2 µM), for the others: at the top dose activity change, positive = activation, actives largely listed as activators; also: potency is read from the fitted curve at half-maximal effect; % of control where 0% means no effect; nearly all actives have a fitted effect of over 45% in size
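p53-null H1299 cells stably carrying temperature-sensitive p53-A138V and a BP100-luciferase reporter were pinned with compounds (4-point, 1:5 series) and held 24 hrs at 37 deg C. Luminescence was read 10 min after detection reagent.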
Numbers without * were called inactive; ? = inconclusive; / = no result given; [ ] = remark or other dose. Unless noted, calls follow the shape of the dose curve; as a rule, active = well fitted curve in the direction sought with a large enough effect; inconclusive = small, poorly fitted or top-dose-only effect, or another doubt; inactive = no such curve, though single readings can be large; an effect the other way counts as inactive or inconclusive.

SMILES	uPA surface inh	TCR activator	IL2 activator	BRCA1 expr up	p53 reactivator
Cc1ccc(NC(=O)CCc2c(C)nc3c(-c4ccc(F)cc4)c(C)nn3c2C)cc1F	/	/	/	7.8%	/
COc1ccccc1C(=O)COC(=O)c1ccc(N(C)C)cc1	/	-20.6%	-2.8	3.98µM*	?
CC(C)CC(=O)/C(=C\c1ccc(Cl)cc1Cl)n1cncn1	7.08µM*	2.3%[46.1 µM]	-2.6	-91.5%	-24.2%
O=[N+]([O-])c1cncc([N+](=O)[O-])c1Nc1cccc(O)c1	10µM*	0.1%	-2.1	-66.8%	-5.7%
C/C(=N\NC(=O)c1cccc(C)c1O)c1ccc(NC(=O)Cc2ccccc2)cc1	-9.3%	1.3%	-3.5	5.01µM*	18.7%
CC(=O)N1CCc2cc(S(=O)(=O)NCCC(=O)Nc3ccc4c(c3)OCCO4)ccc21	-0.4%	-1.9%	1.9	11.2µM*	?
O=C(c1ccco1)N1CCN(Cc2ccccc2Br)CC1	-2.8%	5.9%	-0.5	15.8µM*	19.6%
CS(=O)c1ccccc1-c1nc(-c2cccc(Cl)c2)no1 (centres undefined)	-5.2%	-2.7%	0.6	71.8%	-1.9%
Cc1cccc(NC(=O)CSc2nnc(-c3n[nH]c4ccccc34)o2)c1	3.9%	-2.3%[46.1 µM]	2.2	12.6µM*	9.4%
O=C(CSc1nnc(-c2ccccc2Br)n1-c1ccccc1)c1ccc(F)cc1	/	/	/	-34.4%	/
Cc1ccc(-c2cc(C(=O)N3CCCc4ccccc43)no2)cc1	-7.4%	0.0%	-1.5	3.16µM*	?
O=C(NCC1CCCO1)Nc1cccc(Cl)c1 (centres undefined)	-4.4%	-3.8%	-1.7	61.8%	29.4%
O=C(COc1ccccc1-c1ccccc1)NN=C1CCCC1	10µM*	-1.5%	-2.4	-52.6%	6.9%
Cc1ccccc1OCC(O)Cn1nnc2ccccc21 (centres undefined)	1.0%	3.6%[46.1 µM]	-4.6	12.6µM*	?
CCn1cc(C(=O)N(C)c2ccc(C(C)C)cc2)c2cc(OC)c(OC)cc2c1=O	/	/	/	7.9%	/
Oc1ccc(-c2nnc(SCC3CCCCC3)o2)cc1	-4.1%	-5.2%	-4.1	6.31µM*	?
CN(C(=O)c1ccco1)c1nc(-c2ccc(F)cc2)cs1	2.5%	/	0.8	4.47µM*	/
O=c1/c(=C/c2ccc(O)c([N+](=O)[O-])c2)sc2nc3ccccc3n12	3.2%	-2.9%	0.0	67.6%	3.6%
COc1ccc(C2OC(=O)CC2C(=O)NCc2ccc(Cl)cc2)cc1OC (centres undefined)	-2.7%	3.3%	-1.2	8.91µM*	13.8%
COc1ccc(-c2cn3cccnc3n2)cc1NC(=O)C1CCCC1	/	-5.9%	0.2	0.8%	?
CCC(=O)Nc1ccc(C(=O)Cn2ncc(Cl)c(Cl)c2=O)cc1	7.94µM*	9.5%	-0.7	-82.5%	-13.0%
c1ccc(CNc2c(-c3cccc(SC4CCCCC4)c3)nc3ccccn23)cc1	?	-10.5%	-0.5	0.0%	9.3%
CCNC(=O)COc1ccc(Br)cc1Cl	-4.3%	1.1%	-4.2	47.3%	?
CC(/C=N\NC(=O)c1cc(C)oc1C)=C\c1ccccc1	-9.9%	6.0%[46.1 µM]	-1.6	2µM*	?
N#Cc1nc(-c2ccccc2F)oc1NCCc1ccccc1	/	4.1%	-2.7	?	14.8%
SMILES	uPA surface inh	TCR activator	IL2 activator	BRCA1 expr up	p53 reactivator
O=C(/C=C/c1cccc(O)c1)c1ccc(N2CCOCC2)cc1	10µM*	-2.7%	-0.6	-6.0%	?
Nc1nc(-c2ccccc2Cl)cs1	0.3%	-4.1%	1.8	10µM*	/
Cc1onc(-c2ccccc2Cl)c1C(=O)O/N=C(\N)c1ccc([N+](=O)[O-])o1	4.47µM*	2.5%	-0.5	-84.7%	3.4%
O=C(Nc1ccc2nc(-c3ccccc3)[nH]c2c1)c1cccs1	-16.6%	1.4%	-0.3	7.08µM*	5.0%
O=C(CSc1ccccc1C(=O)O)c1ccc(Cl)cc1	0.6%	3.1%	-0.4	10µM*	?
Cc1c(CC(=O)NC(C)C)c(=O)oc2cc3c(cc12)CCC(C)(C)O3	0.5%	2.6%	-1.5	11.2µM*	13.3%
O=C(CCc1nnc(CCCc2ccccc2)o1)NCCCC1CCCC1	0.3%	-5.1%	0.2	12.6µM*	10.7%
CCN1CCN(c2cc(C)c3cc(NC(=O)c4cc(OC)cc(OC)c4)ccc3n2)CC1	-11.1%	7.3%	-5.2	6.31µM*	4.7%
N#Cc1cccc(NC(=O)CSc2nnc(-c3n[nH]c4ccccc34)o2)c1	-1.3%	-0.4%	0.0	38.0%	?
CCc1ccccc1N(C)C(=O)Cn1cnc2sc(C)c(S(=O)(=O)N3CCN(c4ncccn4)CC3)c2c1=O	/	/	/	1.8%	/
COc1cc(/C=N/NC(=O)c2ccoc2C)ccc1O	-0.1%	0.7%[46.1 µM]	0.4	?	?
CCCCC(=O)N1CCc2cc(OC)c(OC)cc2C1COc1ccc(C(=O)OCC)cc1 (centres undefined)	/	/	/	0.0%	/
CN(C)/C=C1\N=C(c2ccc3c(c2)OCO3)OC1=O	4.3%	2.9%[46.1 µM]	-3.2	7.94µM*	?
O=C(COC(=O)Cn1cnc2ccccc21)Nc1cc(S(=O)(=O)N2CCOCC2)ccc1Cl	1.1%	-3.8%	-0.9	-6.5%	-1.0%
CCOC(=O)C1CCN(C(=O)CC(C)c2ccccc2)CC1 (centres undefined)	-1.4%	/	-0.5	44.3%	/
CCc1ccc(C(=O)N/N=C/c2cccc3ccccc23)nc1	-4.6%	-1.2%[46.1 µM]	-3.1	?	31.6µM*
COc1ccc(-c2cc(-c3nc4ccccn4c3NCc3ccccc3)ccc2OC)cc1	5.62µM*	7.2%	-0.5	-82.2%	-8.6%
CCCN1CNc2c(c(=O)[nH]c(=S)n2CCc2ccccc2Cl)C1	/	/	/	32.3%	/
C=CCNC(=S)NNC(=O)COc1ccc2cc(Br)ccc2c1	/	-8.3%	-5.2	10µM*	9.9%
Cc1occc1C(=O)NC(C)C12CC3CC(CC(C3)C1)C2 (centres undefined)	3.1%	5.9%	0.1	-10.6%	-1.4%
O=[N+]([O-])c1ccc(O)c(/C=N/Nc2nc3ccccc3[nH]2)c1	-12.7%	-1.9%[46.1 µM]	-0.4	-78.5%	25.1µM*
COc1ccccc1N1CCN(C(=O)Cn2cnc3onc(-c4ccc(F)cc4)c3c2=O)CC1	/	/	/	-1.0%	/
CC1(C)OC(=O)C2(Cc3ccccc3N3CCCC32)C(=O)O1 (centres undefined)	/	/	/	33.0%	/
Cc1ccc(CN(Cc2ccco2)C(=O)c2ccc(OCC(C)C)cc2)cc1	/	/	/	-7.6%	/
CCOc1ccccc1NC(=O)c1ccc2c(c1)CCN2S(C)(=O)=O	/	/	/	12.8%	/
SMILES	uPA surface inh	TCR activator	IL2 activator	BRCA1 expr up	p53 reactivator
CCN(CCCNC(=O)c1cc(Nc2ccccc2OC)nc2ccccc12)c1cccc(C)c1	/	/	/	-35.2%	/
O=C(Nc1cnc2ccccn2c1=O)c1ccc(Cl)cc1	/	/	0.8	11.2µM*	14.0%
C=C(C)CNC(=S)Nc1nc2c(cc1C(=O)OCC)CCCC2	-27.7%	-3.5%[46.1 µM]	0.0	7.08µM*	?
CCC(O)(CC)C(=O)N(Nc1ccc(C)cc1)c1ccc(C)cc1	-1.3%	3.3%	-0.3	-3.2%	5.2%
COc1cc(Cl)c(C)cc1NC(=O)CCc1c(C)nc2cc(-c3cccc(F)c3)nn2c1C	/	/	/	0.0%	/
CCN(CC)c1ccc2cc(-c3nc4ccccc4n3C)c(=O)oc2c1	-11.0%	-4.0%	1.3	-19.1%	?
O=C(NC(=S)Nc1ccc(O)cc1)c1ccccc1Cl	?	-4.3%	1.3	?	9.0%
Cc1cc(C)cc(NC(=O)CSc2nc3c([nH]c4ccccc43)c(=O)n2-c2ccc(F)cc2)c1	/	/	/	-3.9%	/
Cc1nnc(SCC(=O)NC(=O)Nc2ccc3c(c2)OCCO3)n1N	-13.5%	3.8%	0.8	10µM*	17.2%
